# Measured values from PubChem BioAssay (EPA / NIEHS).
# Several values for one entry are separate records, joined by “and”; a condition that tells them apart may be missing. Equal entries are not always repeated. Some structures have more than one record in an assay (separate samples or runs), and their calls can disagree. Activity calls are given as the source filed them. The calls were made as follows: active = hit-call score of the fitted dose curve at least 0.9, where 1 is the maximum; inactive = score below 0.9.
# Assay: ATG_TA_CIS: Attagene CIS-FACTORIAL HepG2 Assay for human TA Basal Promoter (AID 2282964)
# Settings: HepG2 Attagene CIS-factorial TA basal promoter reporter; actives raise or lower the signal
# Outline: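 HepG2 cells transiently transfected with multiplexed cis-promoter reporter units, dosed 24 h. Reporter mRNA measured by RT-PCR, 6-FAM labelling, HpaI digestion and capillary electrophoresis; bidirectional fit versus DMSO baseline, serving as background control.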
Compound,outcome,AC50
O=C1OC(=O)C(F)(F)C1(F)F,inactive,
CCCCc1ccc2ccccc2c1S(=O)(=O)O,inactive,
Oc1c(Cl)cc(Cl)cc1Sc1cc(Cl)cc(Cl)c1O,inactive,
CCOC(C)=O,inactive,
CCc1cccc(CC)c1N(COC)C(=O)CS(=O)(=O)O,inactive,
N=C(N)c1ccc(OCCCCCOc2ccc(C(=N)N)cc2)cc1,,59 µM (active)
O=C(O)CN(CCCN(CC(=O)O)CC(=O)O)CC(=O)O,inactive,
CCC1CO1 (centres undefined),inactive,
CC=O,inactive,
Cc1cc(Cc2cc(C)cc(C(C)(C)C)c2O)c(O)c(C(C)(C)C)c1,inactive,
O=C(F)C(F)(F)C(F)(F)C(F)(F)C(=O)F,inactive,
CCOC(OCC)C(=O)c1ccccc1,inactive,
O=C1c2ccc(O)c(O)c2C(=O)c2c(O)ccc(O)c21,inactive,
CCc1cccc(CC)c1NC(=O)C(=O)O,inactive,
OCC(CO)(CBr)CBr,inactive,
CCOCCOCC,inactive,

Compound,outcome,AC50
OCC(F)(F)C(F)(F)C(F)(F)C(F)(F)C(F)(F)C(F)(F)C(F)(F)C(F)(F)C(F)(F)C(F)(F)C(F)(F)F,inactive,
CCOC(=O)c1nc(C(Cl)(Cl)Cl)n(-c2ccc(Cl)cc2Cl)n1,,173 µM (active)
CC(C)c1c(C(=O)Nc2ccccc2)c(-c2ccccc2)c(-c2ccc(F)cc2)n1CC[C@@H](O)C[C@@H](O)CC(=O)O,,66.4 µM (active) and 45 µM (active)
C[C@]12CC[C@@H]3c4ccc(O)cc4CC[C@H]3[C@@H]1C[C@@H](O)[C@@H]2O,inactive,
FC(OC(F)(F)C(F)(F)C(F)(F)F)C(F)(F)F (centres undefined),inactive,
CCC(=O)O,inactive,
CC1=NN(c2ccccc2)C(=O)C1,inactive,
Nc1ccc(O)c(C(=O)O)c1,inactive,
O=C(C=C(O)C(F)(F)F)C(F)(F)F,inactive,
O=C(Nc1cccc([N+](=O)[O-])c1)c1cc2ccccc2cc1O,inactive,
CCOC=O,inactive,
Oc1ccc(Cc2ccccc2O)cc1,inactive,
O=CC(F)(F)C(F)(F)C(F)(F)C(F)F,inactive,
CCCCCCCCCCCC[N+](C)(C)CCCCCCCCCCCC,,26.3 µM (active)
CCc1ccccc1O,inactive,

# Assay: ATG_TCF_b_cat_CIS: Attagene CIS-FACTORIAL HepG2 Assay for human T-Cell-Factor with beta-catenin (TCF/b-cat) (AID 2282965)
# Settings: HepG2 TCF/beta-catenin cis-reporter transcription, actives raise or lower the signal
# Outline: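 HepG2, transient MRTU transfection, cis-element-driven reporters (endogenous TFs). 24 h compound exposure. Readout: reporter mRNA by RT-PCR + 6-FAM primer extension, HpaI digest, capillary electrophoresis. Gain/loss fit vs DMSO baseline.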
Compound,outcome,AC50
O=C1OC(=O)C(F)(F)C1(F)F,inactive,
CCCCc1ccc2ccccc2c1S(=O)(=O)O,inactive,
Oc1c(Cl)cc(Cl)cc1Sc1cc(Cl)cc(Cl)c1O,inactive,
CCOC(C)=O,inactive,
CCc1cccc(CC)c1N(COC)C(=O)CS(=O)(=O)O,inactive,
N=C(N)c1ccc(OCCCCCOc2ccc(C(=N)N)cc2)cc1,,36.6 µM (active)
CCCCCCCCCCCCCCCC(=O)OC,inactive,
O=C(O)CN(CCCN(CC(=O)O)CC(=O)O)CC(=O)O,inactive,
CCC1CO1 (centres undefined),inactive,
CC=O,inactive,
Cc1cc(Cc2cc(C)cc(C(C)(C)C)c2O)c(O)c(C(C)(C)C)c1,,180 µM (active)
O=C(F)C(F)(F)C(F)(F)C(F)(F)C(=O)F,inactive,
CCOC(OCC)C(=O)c1ccccc1,inactive,
O=C1c2ccc(O)c(O)c2C(=O)c2c(O)ccc(O)c21,inactive,
CCc1cccc(CC)c1NC(=O)C(=O)O,inactive,
OCC(CO)(CBr)CBr,inactive,

Compound,outcome,AC50
CCOCCOCC,inactive,
OCC(F)(F)C(F)(F)C(F)(F)C(F)(F)C(F)(F)C(F)(F)C(F)(F)C(F)(F)C(F)(F)C(F)(F)C(F)(F)F,inactive,
CCOC(=O)c1nc(C(Cl)(Cl)Cl)n(-c2ccc(Cl)cc2Cl)n1,inactive,
CC(C)c1c(C(=O)Nc2ccccc2)c(-c2ccccc2)c(-c2ccc(F)cc2)n1CC[C@@H](O)C[C@@H](O)CC(=O)O,inactive,144 µM (active)
C[C@]12CC[C@@H]3c4ccc(O)cc4CC[C@H]3[C@@H]1C[C@@H](O)[C@@H]2O,inactive,
FC(OC(F)(F)C(F)(F)C(F)(F)F)C(F)(F)F (centres undefined),inactive,
CCC(=O)O,inactive,
Oc1cccc2c(O)cccc12,inactive,
CC1=NN(c2ccccc2)C(=O)C1,inactive,
Nc1ccc(O)c(C(=O)O)c1,inactive,
O=C(C=C(O)C(F)(F)F)C(F)(F)F,inactive,
CCCCCC(C)OC(=O)COc1ccc(Cl)c2cccnc12 (centres undefined),inactive,
COc1cccc(O)c1,inactive,
O=C(F)C(F)(F)C(F)(F)C(F)(F)C(F)F,inactive,
O=C(Nc1cccc([N+](=O)[O-])c1)c1cc2ccccc2cc1O,inactive,
O=P(O)(O)CCC(F)(F)C(F)(F)C(F)(F)C(F)(F)C(F)(F)C(F)(F)C(F)(F)C(F)(F)F,inactive,
